Measured values taken from PubChem BioAssay AID652048 (National Center for Advancing Translational Sciences (NCATS), 2013).
In all, about 410,000 compounds went through this assay and about 2,400 (0.59%) were called active. The sample holds actives, similar compounds and a random draw of the others, so the mix is not that of the screen. Values without a mark were called inactive. No stated cut-off is given here; in the data, active means max activation above about 30%; inactive means the rest.

biological target: D(3) dopamine receptor (Homo sapiens) (UniProt P35462); experiment: qHTS of D3 Dopamine Receptor Agonist: qHTS; settings: D3R DiscoveRx beta-arrestin cells, luminescence, 90 min; stronger effect = higher value; further: 0% is about no effect
Description: D3 DARs represent a very important target for the treatment of several neuropsychiatric disorders. Indeed, one of the most promising therapeutic applications for the D3 DAR is in the area of addiction and related disorders. […] These findings have been observed with a number of addictive substances including cocaine, amphetamine, nicotine, and alcohol. […] Antagonism of the D3 DAR may also be therapeutic in the treatment of schizophrenia or psychosis. […] Since the D3 DAR is expressed in areas of the CNS associated with the control of mood and emotion, it has been hypothesized that selective antagonism of the D3 DAR may be effective in treating psychosis without inducing the motor side effects typically seen with D2 DAR antagonists.
This part of the project aims to discover novel agonist.
NIH Chemical Genomics Center [NCGC]
NIH Molecular Libraries Probe Centers Network [MLPCN]
Assay Submitter (PI): David Sibley, NINDS
Freshly passaged cells are plated in 1536 well white, solid bottom plates at a density of 1500 cells/well in 3microl of complete media. After an overnight incubation at 37 degrees C in 5% CO2, cells are loaded with 23nl of test compound from the compound library (as well as dopamine controls) using a 1536 pintool and incubated at 37 degrees C for 90 minutes. Two microliters of DiscoveRx reagent is then added to all cells, and they are incubated for an additional 30 - 60 minutes at room temperature. Following incubation, luminescence is measured on a ViewLux CCD-based luminometer reader using a 20 sec exposure time.

Chain of D(3) dopamine receptor (Homo sapiens) (P35462 whole entry, looked up): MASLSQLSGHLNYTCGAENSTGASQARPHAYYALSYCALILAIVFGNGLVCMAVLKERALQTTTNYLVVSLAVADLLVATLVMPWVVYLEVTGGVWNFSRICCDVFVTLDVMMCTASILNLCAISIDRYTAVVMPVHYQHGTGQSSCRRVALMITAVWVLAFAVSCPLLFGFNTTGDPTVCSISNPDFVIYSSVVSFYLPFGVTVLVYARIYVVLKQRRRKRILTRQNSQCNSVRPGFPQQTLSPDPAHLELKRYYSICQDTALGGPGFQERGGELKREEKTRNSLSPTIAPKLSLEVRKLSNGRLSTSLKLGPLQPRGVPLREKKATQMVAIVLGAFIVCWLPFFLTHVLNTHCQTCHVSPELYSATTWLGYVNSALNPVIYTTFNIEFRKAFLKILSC

SMILES | max activation
CCOc1ccccc1NC(=O)CCn1cnnn1 | 4.34%
CCOC(=O)c1c(NC(=O)c2cc(-c3ccc(Cl)cc3)on2)sc2c1CCCC2 | -8.12%
COC(=O)c1cc(NC(=O)CC2C(=O)NCCN2C(=O)c2ccc(F)cc2)cc(C(=O)OC)c1 (stereo not given) | 5.37%
COc1cc2c(cc1OC)CC(=O)N(CCCN(C)C[C@H]1Cc3cc(OC)c(OC)cc31)CC2 | -16.3%
O=C(CN1CCN(c2ncccn2)CC1)Nc1ccccc1C(F)(F)F | 5.01%
Nc1ccccc1SC(C[N+](=O)[O-])c1ccccc1 (stereo not given) | 0.396%
CC(Oc1ccccc1)C(=O)N[C@@H]1C(=O)N2[C@@H]1SC(C)(C)[C@@H]2C(=O)O (stereo not given in full) | 8.72%
CCOc1ccc(Nc2oc(/C=C/c3ccc(F)cc3)nc2C#N)cc1 | -13.3%
Cc1ccc(C(=O)COC(=O)c2cccc(N3C(=O)c4c(C)nc5ccccc5c4C3=O)c2)cc1C | 40.4% (active)
COc1ccc(OC)c(-c2c(=O)n(OCc3ccccc3Br)c3ccccc3[n+]2[O-])c1 | -6.63%
CC(C)=CCc1ccc(O)c(=O)cc1C(C)C | -8.37%
COC(=O)c1c(-c2ccsc2)oc2ccc(-c3cc(OC)c(OC)c(OC)c3)cc12 | 45.2% (active)
CCc1nc2ccccc2n(CCOCCOCCn2c(=O)c(CC)nc3ccccc32)c1=O | 1.74%
Cc1c(O)cc2c(c1C)O[C@](C)(CCC[C@H](C)CCC[C@H](C)CCCC(C)C)CC2 | 13.3%
O=C(CSc1nc2ccccc2c(=O)[nH]1)Nc1nc(-c2ccc(Br)cc2)cs1 | 37.7% (active)
CCc1ccc(CNCc2c(C(=O)O)n(Cc3ccc(F)cc3Cl)c3cc(OC)ccc23)cc1 | -22.5%
O=C(CC1C(=O)NCCN1C(=O)c1ccc([N+](=O)[O-])cc1)Nc1cccc(Cl)c1 (stereo not given) | 38.6% (active)
CC1(C)S[C@@H]2[C@H](NC(=O)COc3ccccc3)C(=O)N2C1C(=O)OCc1ccccc1 (stereo not given in full) | -3.7%
COC(=O)c1sccc1S(=O)(=O)N(CC(=O)Nc1ccc(C)c(F)c1)c1ccc(C)c(C)c1 | -2.21%
CCCCOc1ccc(-c2ncc(C(=O)OCC)c(N)n2)cc1 | 85% (active)
Cc1ccc(-c2nn3c(=O)cc(CN4CCN(C(=O)Nc5cccc(C(F)(F)F)c5)CC4)nc3s2)cc1 | 5.13%
Cc1ccc(NC(=O)CN(C)C(=O)Cn2nnc(-c3ccccc3)n2)cc1 | 5.42%
CCN1C(=NCCc2cccnc2)N[C@@H](c2ccccc2)C(C(=O)OC)=C1C | -55.8%
COc1ccc(CNC(=O)CCc2c(C)nn(-c3ccc(N4CCCC4)nn3)c2C)cc1 | 9.29%
COC(=O)C1[C@H]2SC(C)(C)C(C(=O)OC)N2C(=O)N1Cc1nc2ccccc2s1 (stereo not given in full) | 37.5% (active)
CN1CC(O)c2cc(N=NC(N)=O)c(O)cc21 (stereo not given) | -13%
O=C(Nc1ccc(O)cc1)c1ccccc1O | -0.0653%
CN[C@@H]1[C@@H](O)[C@@H](O[C@@H]2[C@H](O)[C@H](O[C@H]3OC(CN)=CC[C@H]3N)[C@@H](N)C[C@H]2N)OCC1(C)O (stereo not given in full) | -3.05%

SMILES | max activation
Cc1ccc(OCC(=O)Nc2ccc(OCc3cc(=O)n4c(C)csc4n3)cc2)cc1C | 4.15%
O=C(Cn1cnc2c(oc3ccccc32)c1=O)Nc1ccc(OC(F)(F)F)cc1 | 2.62%
CCOC(=O)C1CCN(S(=O)(=O)c2c(C)noc2C)CC1 | -8.75%
Cc1ccc(Cc2nc3ccccc3nc2SCC(=O)Nc2cccc(C(F)(F)F)c2)cc1 | 4.77%
Cn1c(=O)sc2cc(NS(=O)(=O)c3ccc(C(C)(C)C)cc3)ccc21 | -11%
CNCC(O)c1ccc(O)c(O)c1 (stereo not given) | 137% (active)
Cc1c(NS(=O)(=O)c2cccc(C(=O)Nc3ccc(SC(F)F)cc3)c2)c(=O)n(-c2ccccc2)n1C | 33.5% (active)
O=C1C(c2[nH]c3ccccc3c2O)=Nc2ccccc21 | -8.96%
Cc1cc(C)cc(NC(=O)c2cnc3sc(N4CCCC4)nn3c2=O)c1 | 19.3%
CC(=O)OC[C@H]1O[C@@H](O[C@H]2[C@H](O)[C@@H](OC(=O)c3ccccc3C(=O)O)[C@H](O)O[C@@H]2COC(C)=O)[C@H](O)[C@@H](OC(=O)c2ccccc2C(=O)O)[C@@H]1O | 2.74%
COc1c(C)cc(C(=O)C2CCCN(S(=O)(=O)c3c(C)noc3C)C2)cc1C (stereo not given) | 32.6% (active)
C=C1C(=C/C=C2\CCC[C@]3(C)[C@@H]([C@H](C)CCCC(C)(C)O)CC[C@@H]23)C[C@@H](O)C[C@@H]1O | 31.6% (active)
COc1ccccc1C(=O)NC(CCSC)C(=O)N1CCN(C/C=C/c2ccccc2)CC1 (stereo not given) | -0.587%
O=C(Nc1ccon1)c1nc[nH]c1C(=O)NCc1ccccc1 | 12.3%
Cc1cc(Cl)ccc1NC(=S)N1CCC(C(N)=O)(N2CCCCC2)CC1 | 5%
CCOc1ccc(OCC)c(Nc2nc3ccccc3n3nnnc23)c1 | 5.21%
CC1CCN(C(=O)COC(=O)c2cc(=O)[nH]c3ccccc23)CC1 | -2.85%
CCC(=O)N1N=C(c2ccc(OC)cc2)CC1c1cn(-c2ccccc2)nc1-c1cccs1 (stereo not given) | -10.2%
COc1ccc(C)cc1NC(=O)C(=O)NCCc1sc(-c2cccc(C)c2)nc1C | 3.11%
CCCc1c2oc(C(=O)O)cc(=O)c2cc2c(=O)cc(C(=O)O)n(CC)c12 | -9.91%
O=C(c1ccco1)n1nc(-c2ccc(Cl)cc2)nc1NCc1ccccc1 | -9.35%
Cc1ccc(S(=O)(=O)C(C#N)c2nc3ccccc3nc2N2CCCC2)cc1C (stereo not given) | 44.8% (active)
Cc1cc2nc(-c3ccc(NC(=O)c4cc5ccccc5o4)cc3)oc2cc1C | 2.05%
CCCC(=O)Nc1ccc2oc(-c3ccc(O)c(Br)c3)nc2c1 | 6.09%
CCC1CN(S(=O)(=O)c2cc(-c3cc(C)no3)ccc2C)c2cc(C)ccc2O1 (stereo not given) | -8.75%
Cc1ccc(-c2nc3cccc(C)n3c2Nc2ccc3c(c2)OCCO3)cc1 | -6.45%
COc1ccc(-c2nc3c(s2)CCc2onc(-c4ccc(OC)cc4)c2-3)cc1 | 5.32%
